Our source for the outcome and AC50 values is PubChem BioAssay (EPA / NIEHS).

In assay [1] the target is Nucleoli Translocation, AR (gene 367) (UniProt P10275). The assay can be described thus: UPITT_HCI_U2OS_AR_TIF2_Nucleoli_Antagonist: University of Pittsburgh U2OS Androgen Receptor-Transcriptional Intermediary Factor 2 (AR-TIF2) Antagonism High Content Imaging Assay for Nucleoli Translocation (AID 2283997). Summed up: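 Measured quantity was AR-RFP fluorescence localized to nucleoli in engineered U2OS cells also bearing TIF2-GFP, acquired on automated high-content imagers. Primary testing used 20 uM compound; actives were confirmed in triplicate wells.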
Nucleoli Translocation, AR (gene 367), sequence (P10275 whole entry, looked up): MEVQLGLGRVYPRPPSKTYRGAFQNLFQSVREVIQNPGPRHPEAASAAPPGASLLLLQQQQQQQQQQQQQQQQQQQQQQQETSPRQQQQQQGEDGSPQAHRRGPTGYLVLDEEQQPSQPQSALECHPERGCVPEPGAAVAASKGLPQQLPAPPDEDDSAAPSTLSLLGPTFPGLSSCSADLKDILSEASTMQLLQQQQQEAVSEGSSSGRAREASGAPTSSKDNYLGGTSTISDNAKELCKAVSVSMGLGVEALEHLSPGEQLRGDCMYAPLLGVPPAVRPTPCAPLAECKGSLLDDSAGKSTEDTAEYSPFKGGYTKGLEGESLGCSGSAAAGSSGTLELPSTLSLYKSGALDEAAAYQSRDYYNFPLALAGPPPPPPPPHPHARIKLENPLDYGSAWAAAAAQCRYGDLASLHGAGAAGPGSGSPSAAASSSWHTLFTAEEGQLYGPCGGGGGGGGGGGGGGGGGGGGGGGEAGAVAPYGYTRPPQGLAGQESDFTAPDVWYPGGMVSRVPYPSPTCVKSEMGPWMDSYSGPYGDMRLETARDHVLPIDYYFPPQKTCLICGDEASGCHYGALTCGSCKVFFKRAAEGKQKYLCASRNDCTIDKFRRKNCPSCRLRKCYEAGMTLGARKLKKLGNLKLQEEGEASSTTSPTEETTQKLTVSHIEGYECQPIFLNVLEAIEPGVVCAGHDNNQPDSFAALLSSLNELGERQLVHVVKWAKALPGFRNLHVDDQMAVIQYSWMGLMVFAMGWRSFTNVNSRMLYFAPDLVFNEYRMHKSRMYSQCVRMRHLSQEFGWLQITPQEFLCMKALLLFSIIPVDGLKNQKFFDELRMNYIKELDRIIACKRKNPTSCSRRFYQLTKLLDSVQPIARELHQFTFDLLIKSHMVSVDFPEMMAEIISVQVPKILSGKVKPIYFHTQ

The target is the same in assay [2]. The assay can be described thus: UPITT_HCI_U2OS_AR_TIF2_Nucleoli_Agonist: University of Pittsburgh U2OS Androgen Receptor-Transcriptional Intermediary Factor 2 (AR-TIF2) Agonism High Content Imaging Assay for Nucleoli Translocation (AID 2283998). The gist of the method:
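Red-tagged human androgen receptor co-expressed with GFP-tagged TIF2 serves as the binding reporter. Primary testing used 20 uM final (0.2% DMSO); follow-up dose response covered 0.195 to 50 uM final (0.5% DMSO).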

The target in assay [3] is Ratio of Nucleoli Translocation and Cytoplasm, AR (gene 367) (UniProt P10275). Nature of the assay: UPITT_HCI_U2OS_AR_TIF2_Nucleoli_Cytoplasm_Ratio_Agonist: University of Pittsburgh U2OS Androgen Receptor-Transcriptional Intermediary Factor 2 (AR-TIF2) Agonism High Content Imaging Assay for Ratio of Nucleoli Translocation and Cytoplasm (AID 2284000).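 Further: hits raise the red nucleolar to cytoplasm ratio above vehicle.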 The gist of the method: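 Read-out first: nucleolar-to-cytoplasm ratio of red (AR-RFP) signal, quantified by high-content imaging in U2OS cells co-expressing TIF2-GFP. Activity is scored as signal increase over DMSO. Single-point screening used 20 uM final (0.2% DMSO).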
Ratio of Nucleoli Translocation and Cytoplasm, AR (gene 367), sequence (P10275 whole entry, looked up): as above

A short description of assay [4]: CCTE_Shafer_MEA_acute_spike_number: CCTE's Neural Acute Assay for Total Number of Spikes, Shafer Lab (AID 2284008; active means hit-call score of the fitted dose curve at least 0.9, where 1 is the maximum; inactive means score below 0.9;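 on AC50: curve fitted for decrease in spike count so AC50 reflects inhibitors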). The gist of the method: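 Cortical neurons from rat, matured to DIV 13 or 15 on microelectrode arrays, are recorded at 37 C before and during 40-min exposure to 0.03-40 uM compound. Wells need >/= 10 active electrodes.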
Assay [5] is described as follows: CCTE_Shafer_MEA_acute_firing_rate_mean: CCTE's Neural Acute Assay for Mean Firing Rate, Shafer Lab (AID 2284009; active means hit-call score of the fitted dose curve at least 0.9, where 1 is the maximum; inactive means score below 0.9;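 further: analyzed for loss of signal so actives lower firing rate relative to DMSO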). Summed up: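 Percent change in well-mean firing rate was derived from extracellular spikes detected at 8x rms noise (300-5000 Hz band-pass) before and after a 40-min compound exposure. Cultures were primary rat cortical neurons, tested at 0.03-40 uM.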

The test system of assay [6] is DIO1 (gene 1733). The assay can be described thus: CCTE_GLTED_hDIO1: CCTE's human Deiodinase 1 (DIO1) Inhibition Assay, Great Lakes Toxicology and Ecology Division (GLTED) Lab (AID 2283987).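 Further: isolated human DIO1 enzyme in a cell-free setup rather than cells; enzyme activity read as free iodide liberated from substrate via Sandell-Kolthoff colorimetry.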 Summed up:
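Cell-free hDIO1 assay, triplicate plates. Absorbance of the Sandell-Kolthoff reaction reports enzyme-liberated iodide; iodinated chemicals or nitrite, iron and thiocyanate may interfere.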

The nature of assay [7]: CCTE_Harrill_HTTr_Viability_MCF7: CCTE's 6-hour Cell Viability Assessment for the High-Throughput Transcriptomics (HTTr) Platform, in MCF-7 cells cultured in DMEM + 10% fetal bovine serum, Harrill Lab (AID 2284010; active means hit-call score of the fitted dose curve at least 0.9, where 1 is the maximum; inactive means score below 0.9). Summed up: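 Viability measured through PI dye exclusion by high-content imaging at 6 h post-dosing.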
A short description of assay [8]: CCTE_Harrill_HTTr_Apoptosis_MCF7: CCTE's 6-hour Apoptosis Assessment for the High-Throughput Transcriptomics (HTTr) Platform, in MCF-7 cells cultured in DMEM + 10% fetal bovine serum, Harrill Lab (AID 2284011; active means hit-call score of the fitted dose curve at least 0.9, where 1 is the maximum; inactive means score below 0.9). The gist of the method:
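Cells are dosed with test chemicals at eight concentrations and imaged 6 hours later for caspase-3/7 activity using a green fluorogenic detection reagent. Activity is fitted in both directions against DMSO controls.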

Assay [9] deals with Ratio of Nucleoli Translocation and Cytoplasm, AR (gene 367) (UniProt P10275). The assay can be described thus: UPITT_HCI_U2OS_AR_TIF2_Nucleoli_Cytoplasm_Ratio_Antagonist: University of Pittsburgh U2OS Androgen Receptor-Transcriptional Intermediary Factor 2 (AR-TIF2) Antagonism High Content Imaging Assay for Ratio of Nucleoli Translocation and Cytoplasm (AID 2283999).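 Further: antagonists lower the DHT-driven ratio of nucleolar to cytoplasmic red signal.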 The gist of the method:
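High-content imaging quantifies the red nucleolar:cytoplasmic fluorescence ratio in U2OS cells with AR-RFP and TIF2-GFP. Final concentrations are 20 uM (screen) or 0.195–50 uM (dose response), analysed against DHT as baseline.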

Assay [10] can be described thus: TOX21_PR_LUC_Followup_Agonist_viability: Viability Assessment in the Tox21 HEK293 Progesterone Receptor (PR) Agonism Luciferase Follow-Up Assay (AID 2283941).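 Further: compound exposure 16 h at 37 °C; loss of signal means cytotoxicity so actives lower viability.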 The gist of the method:
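Luminescent ATP quantitation (CellTiter-Glo) serves as the read-out; a drop flags cytotoxic compounds. Cells are HEK293-PR-A-luc grown in 10% charcoal-stripped FBS, plated 3,000/well, and exposed to compound for 16 h.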

Broadly, the AC50 is the midpoint of the concentration-response curve, whichever way the signal moves.

Results filed as inconclusive are left out. Activity calls are given as the source filed them. How the source made its calls, unless noted: active means hit-call score of the fitted dose curve at least 0.9, where 1 is the maximum; inconclusive means response in the unintended direction; inactive means score below 0.9.

For the compound `CCCCC(CC)COC(=O)/C=C/c1ccc(OC)cc1` (stereo not given), the outcome in assay [1], in assay [2] and in assay [3] was inactive.

Take `c1ccc(Nc2cccc3ccccc23)cc1`: the AC50 in assay [4] is 1.08 µM (active); in [5], 979 nM (active).

In the case of `COc1cc(O)c(C(=O)c2ccccc2)cc1S(=O)(=O)O`, the outcome in [1] was inactive.

Turning to `O=c1c(O)c(-c2ccc(O)cc2O)oc2cc(O)cc(O)c12`, the AC50 in assay [6] was 9.81 µM (active).

Regarding `CCC(C)c1ccccc1` (stereo not given), the outcome in [1], in assay [2], in assay [3], in [7] and in [8] was inactive.

As for `CCCCC/C=C\C/C=C\CCCCCCCC(=O)O`, the AC50 in assay [6] is 19.2 µM (active). Further, the result in [7] and in assay [8] was inactive.

In the case of `CN(C)Cc1cc(CN(C)C)c(O)c(CN(C)C)c1`, the result in assay [1], in [2], in assay [9] and in assay [3] was inactive.

Turning to `CCCCCCCCCCCCCCCCCCOS(=O)(=O)O`, the AC50 in [6] is 90.1 µM (active).

With `CC(=O)OCc1ccccc1`, the call in assay [1], in [2], in assay [9], in assay [3] and in assay [7] was inactive.

For `O=C(O)c1ccc2c(c1)C(=O)OC2=O`, the compound was classed as inactive in assay [1], in assay [2], in assay [9] and in [8].

`CCc1cccc(C)c1N`: the compound was classed as inactive in assay [1], in [2] and in assay [9].

Regarding `c1ccc2c(c1)[nH]c1ccccc12`, the outcome in [10], in assay [2], in assay [9] and in assay [3] was inactive. Moreover, the AC50 in [1] was 8.38 µM (active).

Regarding `Nc1ccc(C(=O)OCCCOC(=O)c2ccc(N)cc2)cc1`, the call in assay [10] was inactive.

As to `CC(CCC(=O)O)(c1ccc(O)cc1)c1ccc(O)cc1`, the compound was called inactive in [4] and in assay [5].

On to `Cc1ccc(C)c(OCCCC(C)(C)C(=O)O)c1`, for which the call in assay [1], in assay [2], in assay [9], in assay [3] and in assay [8] was inactive.

In the case of `O=C(O)c1cc(O)c2ccccc2c1O`, the AC50 in [6] was 50.1 µM (active).

For the compound `CCCCCC[C@@H](O)C/C=C\CCCCCCCC(=O)OCC(O)CO` (stereo not given in full), the call in assay [1], in assay [2], in assay [9] and in [3] was inactive.
